Reference: PubChem BioAssay (EPA / NIEHS)
Where “and” joins values, the source holds several entries; their conditions need not be identical. Equal entries are not always repeated. Calls of active or inactive are those of the source. Rule for the calls: active = hit-call score of the fitted dose curve at least 0.9, where 1 is the maximum; inactive = score below 0.9.

Tested on: TTR (gene 7276)
Assay: CCTE_GLTED_hTTR_0.125uM: CCTE's human Transthyretin (hTTR) Inhibition Assay, with 0.125uM TTR, Great Lakes Toxicology and Ecology Division (GLTED) Lab (AID 2284431)
Procedure: CCTE_GLTED_hTTR is a cell-free, single-readout assay designed to test the chemicals' ability to displace T4 from the human transthyretin (TTR) protein. TTR (at 0.125uM or 0.5uM) is incubated in presence of test chemical for 2 hours during which disrupting chemicals displace ANSA from the TTR protein. Results read fluorescence at 380 excitation and 475 emission.CCTE_GLTED_hTTR_0.125uM is the assay component measured from the CCTE_GLTED_hTTR assay. It is designed to make measurements of fluorescent polarization, using a form of binding reporter, as detected with Fluorescence signals by Fluorescence technology.Data from the assay component CCTE_GLTED_hTTR_0.125uM was analyzed at the assay endpoint CCTE_GLTED_hTTR_0.125uM in the positive analysis fitting direction relative to DMSO as the negative control and baseline of activity. Using a type of binding reporter, loss-of-signal activity can be used to understand a chemical's ability to displace T4 from transthyretin. To generalize the intended target to other relatable targets, this assay endpoint is annotated to the 'transporter' intended target family, where the subfamily is 'hormone carrier protein'.
Human transthyretin (TTR) assay, developed at Great Lakes Toxicology and Ecology Division (GLTED) within the EPA's Center for Computational Toxicology and Exposure (CCTE), is designed to test the chemicals' ability to displace T4 from the TTR protein. TTR (0.125uM) is incubated in presence of test chemical for 2 hours during which disrupting chemicals displace ANSA from the TTR protein. Results read fluorescence at 380 excitation and 475 emission.

| Structure (SMILES) | AC50 |
| --- | --- |
| ClC(Cl)=C(Cl)C(Cl)=C(Cl)Cl | 9.92 µM (active) |
| O=C(O)C(F)(F)C(F)(F)C(F)(F)C(F)(F)C(F)(F)C(F)(F)F | 0.236 µM (active) |
| Oc1ccc(-c2ccccc2)cc1 | 2.83 µM (active) |
| CCCCCCCCc1ccc(O)cc1 | 1.2 µM (active) |
| COP(=S)(OC)Oc1ccc(Sc2ccc(OP(=S)(OC)OC)cc2)cc1 | 0.537 µM (active) |
| COc1cc(-c2ccc(N)c(OC)c2)ccc1N | 104 nM (active) and 2.64 µM (active) |
| CC(C)(c1ccccc1)c1ccc(O)c(C(C)(C)c2ccccc2)c1 | 0.241 µM (active) |
| CCC(C)(C)c1ccc(O)c(C(C)(C)CC)c1 | 3.18 µM (active) |
| COP(=O)(OC)O/C(=C\Cl)c1cc(Cl)c(Cl)cc1Cl | 1.18 µM (active) |
| CC(C)(C)CC(C)(C)c1ccc(O)cc1 | 13.1 µM (active) |
| O=[N+]([O-])c1ccc(O)c([N+](=O)[O-])c1 | 0.155 µM (active) |
| CCOP(=S)(OCC)Oc1nc(Cl)c(Cl)cc1Cl | 0.376 µM (active) |
| O=C1C(Cl)=C(Cl)C(=O)c2ccccc21 | 3.67 µM (active) |
| CCOP(=S)(OCC)SCSP(=S)(OCC)OCC | 1.57 µM (active) |
| O=C(O)C(F)(F)C(F)(F)C(F)(F)C(F)(F)C(F)(F)C(F)(F)C(F)(F)C(F)(F)C(F)(F)C(F)(F)F | 0.783 µM (active) |
